Calls of active or inactive are those of the source.
Tests used:
[1] = E. coli DRC41 culture turbidity changes, primary screen, E. coli filamentation inducer project, strain DRC41, OD650, 48 h (AID 1152);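 further: E. coli MC1000 strain DRC41 lacking acrAB efflux pump and sulA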; conditions: E. coli DRC41 (acrAB sulA), higher = more signal, called active from +8 up or from −8 down
[2] = small-molecule binders of probe aLefty1, primary screen, biochemical, small-molecule microarray, 635/667 nm fluorescence (AID 1153); conditions: higher = more signal;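 further: score merges spot fluorescence with signal-to-noise ratio from the scanned slide images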
[3] = PSAC antagonists in infected red cells, primary screen, cell-based, P. falciparum Indochina, OD700, 1 h (AID 1154); conditions: P. falciparum Indochina infected RBC osmotic lysis, higher = more signal, called active from +8 up or from −8 down
[4] = PSAC antagonists in infected red cells, primary screen, cell-based, P. falciparum Indochina, OD700, 2 h (AID 1155);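 further: lysis reports solute entry through the parasite surface anion channel PSAC; channel blockers reduce lysis of infected cells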; conditions: P. falciparum Indochina infected erythrocytes, osmotic lysis OD700; higher = more signal, called active from +8 up or from −8 down
[5] = osmotic lysis modulators in infected erythrocytes, primary screen, PSAC antagonist project, cell-based, P. falciparum Indochina, OD700, 3 h (AID 1156); conditions: higher = more signal, called active from +8 up or from −8 down
[6] = PSAC antagonists in infected red cells, primary screen, cell-based, P. falciparum Indochina, OD700, 18 h (AID 1157); conditions: P. falciparum Indochina infected erythrocytes, osmotic lysis OD700, 18 h; higher = more signal, called active from +8 up or from −8 down
[7] = modulators of S6 phosphorylation in cells, primary screen, cell-based, A549, cytoblot, luminescence, serum-stimulated (AID 1158); conditions: A549 phospho-S6 cytoblot, 5 h, higher = more signal;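 further: serum-stimulated A549 lung adenocarcinoma cells; signal is phosphorylated S6 detected by cytoblot immunostaining with HRP secondary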
[8] = target: NADPH oxidase 2 (Homo sapiens) (UniProt P04839); assay: NOX2-dependent H2O2 signal modulators, primary screen, NOX inhibitor project, cell-based, HEK293-NOX2, PMA-stimulated, Amplex Red fluorescence (AID 1159); conditions: 45 min, higher = more signal, called active from +8 up or from −8 down; further: test concentration not given here
NADPH oxidase 2 (Homo sapiens), sequence (P04839 whole entry, looked up): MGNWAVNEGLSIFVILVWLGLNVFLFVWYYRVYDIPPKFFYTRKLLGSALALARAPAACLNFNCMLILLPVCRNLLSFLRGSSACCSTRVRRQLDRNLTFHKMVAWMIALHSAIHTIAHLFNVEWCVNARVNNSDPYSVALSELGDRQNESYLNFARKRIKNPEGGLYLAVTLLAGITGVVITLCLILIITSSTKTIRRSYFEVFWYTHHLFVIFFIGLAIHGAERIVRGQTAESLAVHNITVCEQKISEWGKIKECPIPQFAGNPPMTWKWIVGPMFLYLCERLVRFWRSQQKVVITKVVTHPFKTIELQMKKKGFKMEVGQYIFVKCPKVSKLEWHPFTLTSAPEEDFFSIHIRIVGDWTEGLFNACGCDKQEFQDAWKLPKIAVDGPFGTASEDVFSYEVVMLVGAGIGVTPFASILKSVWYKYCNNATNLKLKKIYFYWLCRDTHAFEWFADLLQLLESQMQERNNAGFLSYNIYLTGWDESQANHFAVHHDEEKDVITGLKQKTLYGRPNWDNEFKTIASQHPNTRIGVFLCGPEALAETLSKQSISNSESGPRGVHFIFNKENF

[9] = target: NADPH oxidase 4 (Homo sapiens) (UniProt Q9NPH5); assay: NOX4-dependent H2O2 signal modulators, primary screen, NOX inhibitor project, cell-based, HEK293-NOX4, tetracycline-induced, Amplex Red fluorescence (AID 1160); conditions: 45 min, higher = more signal, called active from +8 up or from −8 down
NADPH oxidase 4 (Homo sapiens), sequence (Q9NPH5 whole entry, looked up): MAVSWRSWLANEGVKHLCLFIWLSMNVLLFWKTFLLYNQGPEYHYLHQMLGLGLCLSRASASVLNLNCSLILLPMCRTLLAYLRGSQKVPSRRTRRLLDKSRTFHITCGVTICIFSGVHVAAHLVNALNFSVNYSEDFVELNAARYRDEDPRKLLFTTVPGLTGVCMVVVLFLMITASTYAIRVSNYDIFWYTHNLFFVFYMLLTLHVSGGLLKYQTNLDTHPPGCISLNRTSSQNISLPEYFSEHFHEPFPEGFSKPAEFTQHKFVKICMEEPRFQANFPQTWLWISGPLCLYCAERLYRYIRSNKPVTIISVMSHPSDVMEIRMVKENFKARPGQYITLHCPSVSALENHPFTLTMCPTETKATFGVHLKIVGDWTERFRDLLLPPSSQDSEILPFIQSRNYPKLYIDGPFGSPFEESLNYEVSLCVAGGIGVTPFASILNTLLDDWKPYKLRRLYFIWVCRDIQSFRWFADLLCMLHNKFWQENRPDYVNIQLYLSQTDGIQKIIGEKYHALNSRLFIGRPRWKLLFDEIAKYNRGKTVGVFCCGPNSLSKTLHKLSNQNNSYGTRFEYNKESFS

[10] = target: NADPH oxidase 5 (Homo sapiens) (UniProt Q96PH1); assay: NOX5-dependent H2O2 signal modulators, primary screen, NOX inhibitor project, cell-based, HEK293-NOX5, Amplex Red fluorescence (AID 1161); conditions: HEK293-NOX5, ionomycin, 45 min, higher = more signal
NADPH oxidase 5 (Homo sapiens), sequence (Q96PH1 whole entry, looked up): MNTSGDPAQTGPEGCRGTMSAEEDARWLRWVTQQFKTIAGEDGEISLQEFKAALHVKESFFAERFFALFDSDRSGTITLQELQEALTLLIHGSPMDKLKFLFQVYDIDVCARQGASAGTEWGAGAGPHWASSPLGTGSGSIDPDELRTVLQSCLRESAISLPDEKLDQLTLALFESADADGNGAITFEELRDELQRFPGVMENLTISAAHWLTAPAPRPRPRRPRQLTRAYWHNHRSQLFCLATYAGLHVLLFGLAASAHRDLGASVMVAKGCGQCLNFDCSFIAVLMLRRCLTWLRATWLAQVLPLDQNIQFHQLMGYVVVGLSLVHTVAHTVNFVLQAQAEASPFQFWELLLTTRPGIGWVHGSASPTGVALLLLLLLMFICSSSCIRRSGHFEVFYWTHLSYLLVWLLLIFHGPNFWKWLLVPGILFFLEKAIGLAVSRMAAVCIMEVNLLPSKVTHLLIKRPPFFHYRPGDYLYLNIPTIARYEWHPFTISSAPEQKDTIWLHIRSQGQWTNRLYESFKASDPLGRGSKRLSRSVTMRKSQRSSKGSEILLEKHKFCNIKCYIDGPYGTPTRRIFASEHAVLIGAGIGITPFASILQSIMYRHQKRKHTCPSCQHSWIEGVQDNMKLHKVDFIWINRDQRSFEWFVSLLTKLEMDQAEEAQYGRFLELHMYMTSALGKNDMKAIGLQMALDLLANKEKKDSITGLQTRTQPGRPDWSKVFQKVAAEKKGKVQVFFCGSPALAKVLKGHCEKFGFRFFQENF

[11] = A549 cell viability effects, profiling panel, calcein-AM fluorescence, 48 h, basal (AID 1162); conditions: higher = more signal; further: test concentration not given here
[12] = adipocyte viability effects, profiling panel, cell-based, 3T3-L1 adipocytes, calcein-AM fluorescence, 48 h, basal (AID 1163); conditions: 3T3-L1 adipocytes viability, higher = more signal; further: test concentration not given here
[13] = HepG2 cell viability effects, profiling panel, calcein-AM fluorescence, 48 h, basal (AID 1164); conditions: higher = more signal; further: test concentration not given here
[14] = MM1S cell viability effects, profiling panel, calcein-AM fluorescence, 48 h, basal (AID 1165); conditions: higher = more signal;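 further: viability of MM1S multiple myeloma cells under basal unstimulated conditions; test concentration not given here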
[15] = basal RPMI8226 viability, no added stimulus, profiling panel, cell-based, calcein-AM fluorescence, 48 h, PK04 Diversity Set (AID 1166); conditions: RPMI8226 myeloma viability, higher = more signal;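 further: cells grown under basal conditions without added stimulus; test concentration not given here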
[16] = basal HepG2 mitochondrial membrane potential changes, profiling panel, cell-based, JC-1 fluorescence, 24 h, 100 nL compound (AID 1167); conditions: higher = more signal; further: test concentration not given here
[17] = basal 3T3-L1 adipocyte mitochondrial potential changes, profiling panel, cell-based, JC-1 fluorescence, 3T3-L1 adipocytes, 24 h, 100 nL compound (AID 1168); conditions: JC-1 mitochondrial fluorescence, higher = more signal, called active from +8 up or from −8 down; further: test concentration not given here
[18] = basal RPMI8226 mitochondrial membrane potential changes, profiling panel, cell-based, JC-1 fluorescence, 24 h, 100 nL compound (AID 1169); conditions: RPMI8226 myeloma, JC-1 mitochondrial potential fluorescence, higher = more signal; further: test concentration not given here
[19] = basal MM1S mitochondrial membrane potential changes, profiling panel, cell-based, JC-1 fluorescence, 24 h, 100 nL compound (AID 1170); conditions: higher = more signal; further: test concentration not given here
[20] = A549 lung cancer cell viability effects, profiling panel, resazurin fluorescence, 24 h, PK04 Diversity Set (AID 1171); conditions: higher = more signal, called active from +8 up or from −8 down; further: test concentration not given here

SMILES	z-score [1]	composite z-score [2]	z-score [3]	z-score [4]	z-score [5]	z-score [6]	z-score [7]	z-score [8]	z-score [9]	z-score [10]	z-score [11]	z-score [12]	z-score [13]	z-score [14]	z-score [15]	z-score [16]	z-score [17]	z-score [18]	z-score [19]	z-score [20]
NC(=O)N1C(=O)C2C(C1=O)C1C=C(c3ccc(CO)cc3)C2C(C2CC2)N1Cc1sc2ccccc2c1Cl (stereo not given)	0.421 (inactive)	0.317	17.8 (active)	3.88 (inactive)	0.777 (inactive)	1.39 (inactive)	-0.436	2.51 (inactive)	-0.148 (inactive)	-0.568	0.965	0.21	0.197	-3.27	-3.61	0.159	0.189 (inactive)	-0.65	-0.311	-0.207 (inactive)
COCCOC(=O)N1C(=O)[C@@]2(c3cc(C#CC4(O)CCCCCC4)ccc31)[C@H](c1ccccc1OCCO)N1[C@H](c3ccccc3)[C@H](c3ccccc3)OC(=O)[C@H]1[C@@H]2C(N)=O	-0.552 (inactive)	-0.0046	4.08 (inactive)	1.76 (inactive)	-0.971 (inactive)	0.76 (inactive)	-0.255	1.8 (inactive)	-0.551 (inactive)	-0.269	-2.37	0.943	-4.78	-3.43	-4.62	-2.3	1.8 (inactive)	-1.14	-1.88	-2.94 (inactive)
CC(C)(C)OC(=O)CC[C@@]1(C(=O)O)N=C(c2ccc(OCCCO)cc2)O[C@@H]1c1ccccc1CN=[N+]=[N-]	0.648 (inactive)	0.479	24.5 (active)	10 (active)	-0.0836 (inactive)	1.53 (inactive)	0.0274	0.716 (inactive)	0.691 (inactive)	1.53	0.824	-0.0107	0.0885	0.131	0.813	-0.0553	-0.913 (inactive)	-0.411	-0.579	10.4 (active)
COc1ccc([Si](C)(C)[C@H]2[C@H](CCn3cc(CCO)nn3)O[C@@]3(C(=O)N(Cc4ccc(N5C(=O)c6cccc7cccc5c67)cc4)c4ccccc43)[C@@H]2C)cc1	1.91 (inactive)	0.108	4.64 (inactive)	0.882 (inactive)	0.134 (inactive)	-0.627 (inactive)	1.64	-0.985 (inactive)	1.82 (inactive)	1.44	-1.61	1.36	-4.11	-2.56	-4.29	-0.0483	-0.712 (inactive)	-1.09	-2.18	-2.57 (inactive)
CCOC(=O)C1=CC[C@@H](c2cc(Cl)ccc2Cl)N(S(=O)(=O)c2ccc(C)cc2)[C@H]1c1ccc(OC)cc1	-0.718 (inactive)	0.369	2.98 (inactive)	1.92 (inactive)	0.926 (inactive)	0.826 (inactive)	-0.371	0.28 (inactive)	-0.51 (inactive)	0.465	-0.41	-0.603	0.118	-0.852	0.199	1.17	-1 (inactive)	0.642	-2.07	-0.629 (inactive)
O=C1O[C@@H](c2ccccc2)[C@@H](c2ccccc2)N2[C@@H](c3ccc(O)cc3)[C@]3(C(=O)Nc4ccc(C#CCCO)cc43)[C@@H](C(=O)NC[C@H](O)c3ccccc3)[C@H]12	0.646 (inactive)	0.279	2.75 (inactive)	0.31 (inactive)	0.283 (inactive)	0.0695 (inactive)	-0.318	-0.247 (inactive)	-0.718 (inactive)	-0.159	0.479	0.269	0.333	-0.121	0.671	-1.93	-1.16 (inactive)	0.198	-0.667	0.588 (inactive)
CCCC=C(CCC)[C@@H](NP(=O)(c1ccccc1)c1ccccc1)c1ccc(C(F)(F)F)cc1	-1.5 (inactive)	-0.485	-0.56 (inactive)	-0.647 (inactive)	-0.309 (inactive)	-1.24 (inactive)	0.828	0.147 (inactive)	1.46 (inactive)	1.81	-0.779	-0.531	-0.365	0.463	0.218	-0.497	-1.53 (inactive)	0.72	-0.379	0.472 (inactive)
C=C(CCCC)/C(=C/C[C@@H](OC(C)=O)c1ccc(CO)o1)c1cc(C(=O)OC)ccc1OC	-0.132 (inactive)	-0.0011	9.64 (active)	0.938 (inactive)	1.3 (inactive)	0.553 (inactive)	0.476	0.615 (inactive)	-0.832 (inactive)	-1.18	0.813	-0.504	0.882	-1.81	-0.564	0.152	-0.573 (inactive)	0.507	-1.36	0.111 (inactive)
COC(=O)[C@]1(CCS(=O)(=O)c2ccccc2)N=C(c2ccc(OCCCO)cc2)O[C@@H]1c1ccccc1CN=[N+]=[N-]	-2.11 (inactive)	0.15	30.4 (active)	28 (active)	1.82 (inactive)	5.19 (inactive)	-0.505	-5.83 (inactive)	-1.31 (inactive)	-3.08	-2.82	0.65	-2.94	-3.4	-3.15	-1.05	-1.02 (inactive)	-1.08	-1.88	-4.11 (inactive)
C=CCOC(=O)[C@@H]1[C@H]2C(=O)O[C@H](c3ccccc3)[C@H](c3ccccc3)N2[C@H](c2ccc(OCCOC(=O)[C@H]3C[C@H]4C(=O)N[C@@H](CCCCNC(C)=O)C(=O)N4[C@H]3c3cccc(OCCO)c3)cc2)[C@@]12C(=O)Nc1ccc(I)cc12	-0.04 (inactive)	-0.0358	3.68 (inactive)	1.73 (inactive)	0.309 (inactive)	1.16 (inactive)	-0.479	1.62 (inactive)	0.898 (inactive)	1.86	-0.596	0.159	0.821	-0.387	-0.0069	-0.742	0.605 (inactive)	-0.517	-0.864	0.304 (inactive)
NCCCCCNC(=O)[C@@H]1C[C@@H]2C(=O)N[C@@H](CCCCN)C(=O)N2[C@@H]1c1cccc(OCCO)c1	1.17 (inactive)	-0.432	0.539 (inactive)	0.0681 (inactive)	1.24 (inactive)	0.0802 (inactive)	-0.157	0.141 (inactive)	0.557 (inactive)	0.582	0.338	0.337	0.68	0.89	0.269	0.0184	1.37 (inactive)	-0.698	-0.362	0.714 (inactive)
COCCOC(=O)N1C(=O)[C@@]2(c3cc(C#CC4=CCCCC4)ccc31)[C@H](c1ccccc1OCCO)N1[C@H](c3ccccc3)[C@H](c3ccccc3)OC(=O)[C@H]1[C@@H]2C(=O)N1CCc2cc(OC)c(OC)cc2C1	-0.26 (inactive)	-0.715	2.7 (inactive)	1.85 (inactive)	0.578 (inactive)	1.02 (inactive)	0.128	1.41 (inactive)	0.739 (inactive)	1.53	0.697	0.186	1.34	0.235	-2.05	0.767	3.23 (inactive)	-1.06	-1.32	-0.926 (inactive)
CC(C)C(O)C1C=CC2C(=O)N(C)C(=O)C2N1N(c1ccccc1)c1ccccc1 (stereo not given)	-0.573 (inactive)	0.213	0.321 (inactive)	0.167 (inactive)	-0.255 (inactive)	1.05 (inactive)	-1.38	-0.71 (inactive)	-0.583 (inactive)	-0.828	-0.659	-1.24	0.689	0.0007	0.0729	-0.0204	-0.291 (inactive)	-0.286	-0.387	-0.391 (inactive)
O=c1cccc(-c2ccc(C(F)(F)F)cc2)o1	-1.06 (inactive)	-0.103	20.1 (active)	3.36 (inactive)	-1.13 (inactive)	1.1 (inactive)	-0.564	0.584 (inactive)	-2.27 (inactive)	-0.246	-1.24	-0.843	-0.701	0.506	-1.02	-0.487	1.75 (inactive)	0.942	-0.507	0.374 (inactive)
CC(C)C(=C=CC[C@H](O)c1ccc(OCCO)cc1)C[C@H](O)c1cc(Cl)cc(Cl)c1O	0.049 (inactive)	0.121	19.4 (active)	3.7 (inactive)	1.44 (inactive)	1.24 (inactive)	-0.173	0.532 (inactive)	-0.473 (inactive)	-1.36	0.648	0.831	-0.627	-3.41	-3.74	-1.77	-0.132 (inactive)	-0.124	-0.66	0.885 (inactive)
NC(=O)NCC#Cc1ccc2c(c1)[C@]1(C(=O)N2)[C@H](C(=O)O)[C@H]2C(=O)O[C@H](c3ccccc3)[C@H](c3ccccc3)N2[C@@H]1c1ccccc1OCCO	3.32 (inactive)	0.73	-1.21 (inactive)	-1.81 (inactive)	-3.99 (inactive)	-2.67 (inactive)	2.78	2.1 (inactive)	0.786 (inactive)	-0.188	0.789	1.03	0.728	1.33	1.35	-0.867	-0.377 (inactive)	-0.0612	0.997	0.877 (inactive)
COC(=O)C1(Cc2ccccc2)C=C2C(=C(c3ccccc3)C(=O)C2C)CN1 (stereo not given)	-1.38 (inactive)	1.23	2.11 (inactive)	-0.0273 (inactive)	0.423 (inactive)	0.298 (inactive)	0.208	-0.66 (inactive)	-3.74 (inactive)	-3.29	-0.874	0.24	-0.515	-0.451	-0.91	-0.832	-1.12 (inactive)	0.213	-0.291	-0.358 (inactive)
COc1ccc([Si](C)(C)[C@H]2[C@H](CCn3cc([C@H](O)c4ccccc4)nn3)O[C@@]3(C(=O)N(Cc4ccc(N5CCC5=O)cc4)c4ccccc43)[C@@H]2C)cc1	0.503 (inactive)	0.0341	30.5 (active)	27.1 (active)	1.25 (inactive)	2.07 (inactive)	0.436	0.923 (inactive)	1.6 (inactive)	2.22	0.399	1.19	-0.541	-0.695	-0.412	0.411	-0.391 (inactive)	-0.445	-0.202	-0.869 (inactive)

Reference: PubChem BioAssay
